# According to PubChem BioAssay AID504332 (National Center for Advancing Translational Sciences (NCATS), 2011):
# In all, about 350,000 compounds went through this assay and about 31,000 (8.9%) were called active. Inconclusive results (about 15%) are left out. The sample as a whole holds a higher share of actives than the screen did. A number with no mark means an inactive call. The call rests on the fitted dose curve; in most records, active means well fitted inhibition curve with a large enough effect; inconclusive means small, poorly fitted or top-dose-only effect; inactive means no such curve, though single readings can be large or run the other way.
# Biological target: Histone-lysine N-methyltransferase EHMT2 (Homo sapiens) (UniProt Q96KQ7)
# Assay: qHTS Assay for Inhibitors of Histone Lysine Methyltransferase G9a; further: nearly all actives have a fitted effect of over 75% in size
# Details: G9a H3K9 monomethylation, AlphaScreen, 2 h; series mostly up to 59 µM; activity, negative = inhibition: at the top concentration
# From the text: Methylated lysines, on the N-terminal tails of histone proteins serve as epigenetic markers to recruit factors that can then modify local chromatin structure to lead to functional consequences. G9a and other members of the SUV39 family of the SET domain-containing superfamily of histone lysine methyltransferases (HMT) have been identified to specifically methylate Lys9 of histone H3 (H3K9). G9a catalyzes the mono- and di-methylation of H3K9 in mammalian euchromatic regions, where the resulting H3K9me2 is indicative of transcriptional repression. […] The inhibition of G9a will result in transcriptional activation and work synergistically with DNA methyltransferase and histone deacetylase inhibitors, to kill cancer cells. This qHTS assay for identification of G9a inhibitors is a chemiluminescence based AlphaScreen (PerkinElmer). Methylation of biotinylated-histone peptide is measured through specific antibody-based detection, in conjunction with streptavidin-coated donor and anti-IgG antibody-coated acceptor beads. The method is particularly well suited for detection of inhibitors acting by the desired histone peptide competitive mechanism and is applicable to testing other HMTs. Although AlphaScreen has significant advantages with its utility in a variety of epigenetic target assays, the primary screening data provided in this deposition should be used with caution due to the prevalence of screening artifacts. An AlphaScreen counterscreen is highly recommended to be run against any putative actives to eliminate non specific artifacts. Alternatively, one can use other AlphaScreen assays in PubChem to filter out promiscuous hits. Quinn et al. A chemiluminescence-based method for identification of histone lysine methyltransferase inhibitors. Mol Biosyst 6(5): 782-8. 2010. PMID: 20567762 [2] Baell,Holloway. New substructure filters for removal of pan assay interference compounds (PAINS) from screening libraries and for their exclusion in bioassays. J Med Chem. 53(7):2719-40. 2010. PMID: 20131845 NIH Molecular Libraries Probe Production Network [MLPCN] NIH Chemical Genomics Center [NCGC] Structural Genomics Consortium (SGC) NIH Grant: 5U54 MH084681-02
# To each well of a 1,536w plate, 2ul of HMT enzyme (final 20nM) were added, using a nanoliter dispenser. The G9a- and GLP-inhibitor BIX-01294 (CID: 25150857) are used as an intraplate control, with a 16-point titration in duplicate. A Kalypsys pin-tool transferred 23nl of library compound solution in DMSO to each well. Following a 15 min incubation of enzyme with compounds at room temperature, 1ul mixture of b-H3K9 peptide substrate (final 500nM) and SAM cofactor (final 20uM) were added. Reactions were allowed to proceed at room temperature for 2 hours. Methylated b-H3K9 peptide product was detected with 0.5 ug/mL rabbit polyclonal anti-monomethyl histone H3K9 antibody (Abcam Inc., Cambridge, MA) and 20 ug/mL each streptavidin-coated donor and anti-rabbit IgG acceptor AlphaScreen beads. Antibody and beads were added in a 1ul dispense, for a final volume of 4ul, and plates were incubated, protected from the light, for 10 min at room temperature. Microplates were then read on an EnVision multilabel plate reader using the 1,536 plate HTS AlphaScreen aperture (excitation time 80 ms, measurement time 240 ms).
# On the % scale 0 is the no-effect control and ±100 the full control effect; potency means the concentration at half of the fitted maximal effect.
# Sequence of Histone-lysine N-methyltransferase EHMT2 (Homo sapiens) (Q96KQ7 913-1193 limits assumed): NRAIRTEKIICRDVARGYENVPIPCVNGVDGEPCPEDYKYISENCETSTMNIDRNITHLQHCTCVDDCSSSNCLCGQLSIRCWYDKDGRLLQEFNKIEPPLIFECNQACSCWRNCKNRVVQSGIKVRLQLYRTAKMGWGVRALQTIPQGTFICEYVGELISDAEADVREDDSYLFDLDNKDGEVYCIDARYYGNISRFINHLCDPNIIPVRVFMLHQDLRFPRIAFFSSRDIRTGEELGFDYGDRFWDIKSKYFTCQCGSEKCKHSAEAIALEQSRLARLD
SMILES,"activity, negative = inhibition",Potency
COc1cccc(CN2CCc3nc(SCC(=O)Nc4ccccc4)[nH]c(=O)c3C2)c1,-10.1%,
Brc1ccc(-c2csc(N/N=C/c3cccnc3)n2)cc1,,14.1 µM (active)
O=C(NCc1ccccc1)C(=O)NCC(c1ccco1)S(=O)(=O)c1ccc(Cl)cc1 (centres undefined),-6.14%,
CCC1(C)Cc2c(sc3nc(SC)nc(N)c23)CO1 (centres undefined),17.6%,
CCc1ccccc1NC(=O)CSc1nnc(-c2ccccc2)c(-c2ccccc2)n1,-39.3%,
CC1CN(C(=O)COC(=O)c2cccc(NS(=O)(=O)c3ccccc3)c2)CC(C)O1 (centres undefined),3.95% [at 0.501 µM],
O=C(Nc1cccc(F)c1)NC1CCCc2ccccc21 (centres undefined),80.8% [at 102 µM],
C=CCn1c(COc2ccccc2C)nnc1SCC(=O)O,-44.1%,
O=C(Cn1cnc2c(oc3ccccc32)c1=O)Nc1ccc(OC(F)(F)F)cc1,5.06%,
Cc1cccc(C(=O)N2CCCN(C(=O)c3cccc(C)c3)CC2)c1,-5.03% [at 12.7 µM],
CC(C)c1nc(SCC(=O)Nc2cccc(C(=O)O)c2)c2c3c(sc2n1)CCCC3,-2.84% [at 102 µM],
Cc1cc(C)cc(NC(=O)C(c2ccccc2)N2CCN(CC(=O)N3CCCC3)CC2)c1 (centres undefined),,50.1 µM (active)
O=S(=O)(c1ccc(SCc2ccccc2)nc1)N1CCCCCC1,-5.2% [at 12.7 µM],
COc1ccc(NC(=O)c2sccc2SCC#N)cc1,,7.94 µM (active)
CCCCn1c(SCC(=O)NCCc2ccc(OC)c(OC)c2)nc2c1c(=O)n(C)c(=O)n2C,3.47%,
COc1cc(Cl)c(C)cc1NC(=O)CCc1nc2cccnc2n1Cc1cccs1,-19.7%,
COc1ccc(NC(=O)c2cc(-c3ccc(C)cc3)on2)cc1,-5.29% [at 0.501 µM],
O=C1CCN(C(=O)Nc2ccccc2)N1,,7.94 µM (active)
Cc1ccc(S(=O)(=O)NCCNC(C)c2ccc(Br)cc2)cc1 (centres undefined),-1.1% [at 12.7 µM],
CCn1c(C(C)NC(=O)c2ccc(C)cc2)n[nH]c1=S (centres undefined),,39.8 µM (active)
CC1(C)Cc2c(sc(NC(=O)C(=O)NCC3CCCO3)c2C(=O)O)CO1 (centres undefined),21% [at 102 µM],
CC(C)[C@@H]1COC(c2cccc(C3=N[C@H](C(C)C)CO3)c2)=N1,55% [at 102 µM],
COc1cccc(C(=O)Nc2ccc(N3CCCC3)cc2)c1,,4.47 µM (active)
CCN(CC)c1ccc(C2C(C(N)=O)=C(C)Nc3nc(SCc4ccccc4)nn32)cc1 (centres undefined),-1.21%,
CCOC(=O)c1c(NC(=O)c2ccc(S(=O)(=O)N(CC)CC)cc2)sc2c1CCCCC2,8.61%,

SMILES,"activity, negative = inhibition",Potency
CCN1C(=O)c2cccc3c(N)ccc1c23,,39.8 µM (active)
CCN(CC)S(=O)(=O)c1ccc(Cl)c(C(=O)NC(C)C(c2cccs2)N2CCCC2)c1 (centres undefined),-26.8% [at 102 µM],
CCC(C)N(C(=O)CSc1nnnn1-c1ccccc1OC)C1CCS(=O)(=O)C1 (centres undefined),-13%,
CCC1Oc2ccc(Cl)cc2N(CC(=O)O)C1=O (centres undefined),-29.8% [at 102 µM],
O=C(NC(=S)Nc1ccccc1N1CCCCC1)c1ccc(F)cc1,-39.7% [at 102 µM],
CC1CCCCC1NC(=O)c1cn(C)c2ccc(S(=O)(=O)N3CCOCC3)cc2c1=O (centres undefined),-4.36% [at 102 µM],
COc1ccc(-c2cn3ccc(C)cc3n2)cc1,-10% [at 102 µM],
O=C(NC(=S)Nc1ccccc1C(=O)O)c1ccc(-c2ccc(Br)cc2)o1,,22.4 µM (active)
Cc1ccccc1Nc1nn2c(=O)c3ccc(C(=O)NCCc4ccc(Cl)cc4)cc3nc2s1,-4.26%,
Cc1ccc(F)cc1NC(=O)CSCc1c(C)noc1C,28% [at 12.7 µM],
COc1ccc(N(C)C(=O)CCS(=O)(=O)c2cccc3nsnc23)cc1,-39.4%,
COc1ccc(CNc2nc(-c3ccc(Cl)cc3)cc(C(F)(F)F)n2)cc1,195%,
CCN(CCCNC(=O)CSc1cc(=O)n(C)c2cc(Cl)ccc12)Cc1ccccc1,-26.4% [at 102 µM],
CCC(=O)N1c2ccccc2CC1C(=O)N1CCN(c2ccccc2)CC1 (centres undefined),-1.15%,
CC1CCCN(CCOCCOc2ccccc2-c2ccccc2)C1 (centres undefined),,10 µM (active)
CC(=O)c1ccc(Oc2cc(C)nc(-n3nc(C)cc3C)n2)cc1,-3.88%,
Nc1nc(SCC(=O)Nc2ccc(Cl)cc2C(F)(F)F)n[nH]1,-3.97% [at 102 µM],
COc1ccc(Cn2ccn(CC(=O)Nc3cc(C)ccc3C)c(=O)c2=O)cc1,-6.02%,
Fc1ccccc1OCCCCn1cncn1,-3.44%,
COc1cc(OC)cc(C(=O)NNC(=O)CCOc2ccccc2OC)c1,10.9%,
COCCCn1c(CCC(=O)O)ccc1-c1ccc(F)cc1,,11.2 µM (active)
CC1CCCCC1NC(=O)COC(=O)Cc1ccc(Cl)cc1 (centres undefined),-8.06%,
Cc1cccc(-n2ncc(C(=O)N3CCc4ccccc4C3)c2C2CCN(C(=O)OC(C)(C)C)CC2)c1,-1.5%,
Cc1cccc(N(C)C(=O)CS(=O)(=O)c2cccc3nsnc23)c1,9.05%,
